# HPGD inh = qHTS Assay for Inhibitors of HPGD (15-Hydroxyprostaglandin Dehydrogenase); 15-hydroxyprostaglandin dehydrogenase [NAD(+)] (Homo sapiens), P15428; purified HPGD, NADH fluorescence kinetic, PGE2 substrate; Potency, µM, without a hit: at the top dose activity change, negative = inhibition, actives largely listed as inhibitors; actives 4.3% (n = 150,000); active = well fitted inhibition curve with a large enough effect, not every such curve was filed as active; inconclusive = small, poorly fitted or top-dose-only effect, or another doubt; inactive = no such curve, though single readings can be large or run the other way
# Target sequence (P15428 whole entry, looked up): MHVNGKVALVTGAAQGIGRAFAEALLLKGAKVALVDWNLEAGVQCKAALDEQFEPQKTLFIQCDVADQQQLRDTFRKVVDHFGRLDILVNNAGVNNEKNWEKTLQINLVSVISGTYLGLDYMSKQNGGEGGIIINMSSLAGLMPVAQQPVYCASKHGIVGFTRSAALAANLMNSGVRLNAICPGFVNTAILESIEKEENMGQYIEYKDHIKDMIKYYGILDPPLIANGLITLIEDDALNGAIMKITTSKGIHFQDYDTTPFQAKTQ
#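 20 nM HPGD preincubated 15 min at room temperature with compound in 50 mM Tris-HCl pH 8, 0.01% Tween 20. Started with 1 mM NAD+ and 30 uM prostaglandin E2; NADH fluorescence (360/450 nm) read 5 times over 30-s intervals, last minus first.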
# NPSR antagonist = qHTS Assay for Antagonists of the Neuropeptide S Receptor: cAMP Signal Transduction; actives 1% (n = 220,000); Q6W5P4; Potency, µM (series often up to 38.3 µM), inactives show at the highest dose activity change, negative = inhibition, hits mostly inhibitors; CHO-NPSR cells, cAMP TR-FRET, antagonist mode; note: nearly all actives have a fitted effect of over 50% in size
# Tau fibril FP = qHTS for Inhibitors of Tau Fibril Formation, Fluorescence Polarization | Microtubule-associated protein tau (Homo sapiens), P10636 | K18 P301L tau heparin fibrillization, Alexa594 FP, 6 h | Potency, µM (doses to about 57.7 µM), for inactives: at the highest dose activity, negative = inhibition, actives largely listed as inhibitors | actives 0.39% (n = 280,000); note: nearly all actives have a fitted effect of over 55% in size
# Target sequence (P10636 561-689 P618L limits assumed): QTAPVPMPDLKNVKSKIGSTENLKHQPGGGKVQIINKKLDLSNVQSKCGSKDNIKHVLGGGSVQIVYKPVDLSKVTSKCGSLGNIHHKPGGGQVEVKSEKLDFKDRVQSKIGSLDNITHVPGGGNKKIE
#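 Recombinant K18 P301L […], labeled with Alexa 594 at 0.24 uM over 15 uM unlabeled; heparin inducer 20 uM final; 37 C, 6 hr; FP endpoint.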
# ALDH1A1 block = qHTS Assay for Inhibitors of Aldehyde Dehydrogenase 1 (ALDH1A1) | Aldehyde dehydrogenase 1A1 (Homo sapiens), P00352 | Purified ALDH1A1, NADH fluorescence, propionaldehyde substrate | Potency, µM (top dose mostly 75.3 µM), without a hit: at the highest dose activity, negative = inhibition, most hits filed as inhibitors | actives 7.3% (n = 220,000) | AID 1030, 2008; active = well fitted inhibition curve with a large enough effect, not every such curve was filed as active; inconclusive = small, poorly fitted or top-dose-only effect, or another doubt; inactive = no such curve, though single readings can be large or run the other way;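 note: plate controls were no enzyme wells and a reference inhibitor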
# Tau fluor counter = Counterscreen qHTS for Inhibitors of Tau Fibril Formation, Fluorescence Polarization. AID 1463, 2008. tau K18 P301L Alexa594 fluorescence, heparin fibrillization. actives 0.93% (n = 280,000). Potency, µM (top dose mostly 57.7 µM), inactives show top-dose activity change, negative = decrease; note: nearly all actives have a fitted effect of over 55% in size
#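 Human tau K18 P301L (15 uM unlabeled, 0.24 uM Alexa 594-labeled) in 100 mM sodium acetate pH 7 with 20 uM heparin, 6 hr at 37 C. ThT 30 uM added, 1 hr ambient; Alexa 594 FP and total fluorescence read at 555/632 nm.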
# Tau ThT inhib = qHTS for Inhibitors of Tau Fibril Formation, Thioflavin T Binding; Microtubule-associated protein tau (Homo sapiens), P10636; recombinant tau K18 P301L, heparin-induced fibrillization, ThT fluorescence; Potency, µM (series often up to 57.4 µM), for inactives: at the top dose activity, negative = inhibition, actives largely listed as inhibitors; actives 2.1% (n = 270,000); AID 1460, 2008; note: nearly all actives have a fitted effect of over 55% in size
#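 ThT emission at 510 nm, taken 1 hr after adding 30 uM dye, quantifies aggregates formed when 20 uM heparin acts on human tau K18 P301L for 6 hr at 37 C.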
# Active calls of the source: *; ? = inconclusive; . = no result shown; [ ] = dose if it differs, or a comment. Sampled rows, rich in hits. Any-hit rate of the full collection: about 9.5%. Unless noted, calls come from the whole dose curve; as a rule, active = well fitted curve in the direction sought with a large enough effect; inconclusive = small, poorly fitted or top-dose-only effect, or another doubt; inactive = no such curve, though single readings can be large; an effect the other way counts as inactive or inconclusive. Unless noted, % is set by controls: 0 for no effect and ±100 for the full control effect; potency is the fitted concentration of half-maximal effect.
SMILES,HPGD inh,NPSR antagonist,Tau fibril FP,ALDH1A1 block,Tau fluor counter,Tau ThT inhib
Cc1ccc(-c2nnn(CC(=O)Nc3ccccc3N3CCOCC3)n2)cc1,-5%,-21%[46.1 µM],-12%,1%,-16%,-1%
N#Cc1ccccc1OC[C@H](O)CNCCNC(=O)Nc1ccccc1,-3%,.,-4%,-6%,-8%,0%
CN1c2ccsc2/C(=N/Nc2ccccc2)CS1(=O)=O,.,-7%,-2%,13µM*,?,?
CCCOC(=O)c1c(NC(=O)C2CCCO2)sc(C(=O)OC)c1C (centres undefined),10µM*,-26%,-13%,2µM*,-19%,?
N#Cc1c(-n2cccc2C=O)sc2c1CCCC2,.,-19%,-4%,32µM*,-8%,-13%
C/C(=N\Nc1ccc(Cl)cc1)c1c(O)cc(C)oc1=O,.,-14%,-7%,7.9µM*,0%,?
COCCn1nnnc1C(c1ccc(OC)cc1OC)N1CCN(c2ccccc2)CC1 (centres undefined),-18%,-1%[46.1 µM],-4%,7.9µM*,2%,-7%
O=C(COc1ccc(Cl)cc1)Nc1sc2c(c1C(=O)Nc1cccc(Cl)c1)CCCC2,.,.,?,.,-8%,13µM*
C/C(CS(=O)(=O)c1ccccc1)=N\O,.,8%,1%,13%,2%,5%
Cc1ccc(CSC2=Nc3ccccc3C3=NC(=O)CN23)cc1,.,-12%,1%,?,1%,-16%
Cc1ccc(CSCc2ccc(C(=O)NCCc3ccc(Cl)cc3)o2)cc1,.,.,?,.,-9%,-16%
COCCCNC(=O)CSc1nc2ccccc2c(=O)n1CCC(=O)NCCc1ccc(OC)c(OC)c1,.,8%,6%,?,-3%,-3%
O=C(NCc1ccco1)c1sc2cc(Cl)ccc2c1Cl,16µM*,?,0%,20µM*,-15%,?
CC(C)c1ccc(NC(=O)C(c2ccccc2)N2CCN(C(=O)c3ccco3)CC2)cc1 (centres undefined),-17%,?,8%,13µM*,-18%,-20%
Cc1ccc(/C=C/C(=O)CCC(=O)O)cc1,.,-9%,7%,11%,4%,-5%
O=C(NCCn1cc(SCc2ccc(F)cc2)c2ccccc21)c1cccs1,.,.,-5%,.,7.9µM*[quencher],?
COc1ccc(-c2oc(NC(C)=O)c(C#N)c2-c2ccc(OC)cc2)cc1,-16%,-25%[46.1 µM],?,-10%,16µM*[quencher],?
CCOC(=O)N1CCC(NC(=O)c2ccc3c(c2)N(Cc2ccc(F)cc2)C(=O)c2ccccc2S3(=O)=O)CC1,.,.,8%,.,-7%,9%
O=C(CNC(=S)NC(=O)c1ccccc1Br)c1ccccc1,.,18%,-4%,18µM*,-12%,-7%
O=C(O)c1cccc(Cn2c(Cl)c(/C=N/NC(=O)c3ccc(O)cc3)sc2=O)c1,.,-14%,-4%,.,-4%,.
O=C(/C=C/c1ccc2c(c1)OCCO2)c1ccccc1,.,-10%,?,.,-11%,?
O=C1c2ccccc2-c2ccc(N(Cc3ccc(Br)cc3)Cc3ccc(Br)cc3)cc21,-4%,.,.,1%[13.5 µM],.,.
COc1cc(OC)c(NC(=O)C2=C(C)C(=O)OC23CCCCC3)cc1Cl,.,.,2%,.,-13%,-3%
Cc1ccc(O)c(-c2n[nH]c3c2C(c2ccccc2F)N(Cc2ccco2)C3=O)c1 (centres undefined),.,.,-9%,.,?,?
Cc1scc(C(=O)N2CCN(c3ccc(Cl)cc3)CC2)c1C,.,-34%,-2%,20µM*,4%,5%
SMILES,HPGD inh,NPSR antagonist,Tau fibril FP,ALDH1A1 block,Tau fluor counter,Tau ThT inhib
Cc1oc(-c2ccccc2F)nc1CS(=O)CC(=O)NCc1ccc2c(c1)OCO2 (centres undefined),?,-8%[46.1 µM],-4%,32µM*,-12%,?
COc1ccccc1N1C(=O)N(C(C)=O)C2C1Nc1ccccc1N2C (centres undefined),-10%,-15%[46.1 µM],?,1.8µM*,-27%,?
Cc1ccc(NC2=CC(=O)C(=O)c3ccccc32)cc1,20µM*,-12%[46.1 µM],?,?,?,25µM*
CCCCc1nc2c(c3c1C[C@H](C)OC3)CN(S(=O)(=O)c1ccc(C)cc1)CC2,-4%,.,3%[11.6 µM],-8%[13.5 µM],-8%[11.6 µM],-2%[11.5 µM]
N/C(Cn1cncn1)=N\NC(=O)C(=O)Nc1cccc(C(F)(F)F)c1,.,12%,-12%,4%,4%,2%
CCN1CCc2c(sc(NC(=S)NC(=O)c3ccccc3)c2C#N)C1,-27%,-4%[46.1 µM],-2%,?,-7%,-17%
O=C(C1=C[C@@H]2[C@H]3C(=O)N(c4ccccc4Cl)C(=O)[C@H]3[C@@H](C(=O)c3ccc(Cl)cc3)N2C=C1)c1ccccc1,-20%,-3%,-9%,?,?,22µM*
C/C(=N\NS(=O)(=O)c1ccc([N+](=O)[O-])cc1)c1ccc(NC(=O)c2ccco2)cc1,.,-28%,0%,25µM*,-26%,?
CCOc1ccc(C(=S)NC2CCCCC2)cc1OC,20µM*,-7%[46.1 µM],-5%,40µM*,-8%,-8%
O=C(O)CCSc1nc2ccccc2s1,?,-11%[46.1 µM],1%,25µM*,6%,9%
CC(C)[C@H](NS(=O)(=O)c1cccc(Cl)c1)C(=O)OCC(=O)N1CCN(c2ccccc2)CC1,-9%,-14%,12%,2.5µM*,-10%,-17%
COc1cccc(C(=O)Nc2ccc3nc(N4CCN(c5ncccn5)CC4)cc(C)c3c2)c1OC,?,-26%,9%,?,-30%,8.9µM*
O=C(CSc1nc2[nH]ncc2c(=O)[nH]1)N1CCCC1,-6%,25%,5%,4%,-1%,-1%
CC(C(=O)OCC(=O)Nc1cccc(S(=O)(=O)N2CCOCC2)c1)N1C(=O)c2ccccc2C1=O (centres undefined),.,-7%,-3%,25µM*,-16%,-3%
Cc1ccccc1NC(=S)N(CCN1CCOCC1)Cc1ccccc1F,.,-16%,7%,4%,-2%,2%
